{"source": "PubChem BioAssay (Tox21)", "note": "Records with an inconclusive call do not appear. Unmarked numbers belong to inactive results. The source made the active and inactive calls. The call rests on the fitted dose curve; in most records, active means well fitted curve in the direction sought with a large enough effect in the repeat runs; inconclusive means weak or mixed curves; inactive means no such curve, though single readings can be large; an effect the other way counts as inactive or inconclusive. On the % scale 0 is the no-effect control and ±100 the full control effect; potency means the concentration at half of the fitted maximal effect."}
{"test": "A CellTox Green Cytotoxicity Assay to monitor cytotoxicity in HepG2 cells - 16 hour (AID 1224876); further: nearly all actives have a fitted effect of over 45% in size", "conditions": "CellTox Green fluorescence; series mostly up to 76.8 µM; cytotoxicity increase: at the top concentration", "method_in_brief": "(§1)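 Read-out is fluorescence of a cyanine dye excluded from live cells that stains DNA of dead HepG2 cells, with signal proportional to cytotoxicity. Plates were read at 0, 8, 16, 24, 32 and 40 h after compound addition.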"}
{"molecule": "N#CCCC#N", "cytotoxicity increase": "-0.564%"}
{"molecule": "Nc1ccccc1Cl", "cytotoxicity increase": "3.89%"}
{"molecule": "ClCCOCOCCCl", "cytotoxicity increase": "-0.321%"}
{"molecule": "CNC(=O)O/N=C(\\C)SC", "Potency": "219 nM (active)"}
{"molecule": "CC1CN1P(=O)(N1CC1C)N1CC1C", "note": "(configuration not stated)", "cytotoxicity increase": "-15.6%"}
{"molecule": "BrCCCCCCBr", "cytotoxicity increase": "-0.214%"}
{"molecule": "COc1cccc(C(=O)NN(C(=O)c2cc(C)cc(C)c2)C(C)(C)C)c1C", "cytotoxicity increase": "-2.94%"}
{"molecule": "CNC(=O)Oc1ccccc1C1OCCO1", "cytotoxicity increase": "-6.52%"}
{"molecule": "O=C1CN=C(c2ccccc2)c2cc([N+](=O)[O-])ccc2N1", "cytotoxicity increase": "0.652% [at 35.3 µM]"}
{"molecule": "O=C(NCO)NCO", "cytotoxicity increase": "-13.3%"}
{"molecule": "CC1CCC(=O)O1", "note": "(configuration not stated)", "cytotoxicity increase": "-9.16%"}
{"molecule": "CCCCCCBr", "cytotoxicity increase": "-14%"}
{"molecule": "O=c1oc2ccccc2c(O)c1C1CCCc2ccccc21", "note": "(configuration not stated)", "cytotoxicity increase": "-3.95%"}
{"molecule": "CCCCCCI", "cytotoxicity increase": "-8.08%"}
{"molecule": "OCCBr", "cytotoxicity increase": "2.95%"}
{"molecule": "CCCCP(CCCC)CCCC", "cytotoxicity increase": "-9.29%"}
{"molecule": "CCNc1nc(NC(C)C)nc(OC)n1", "cytotoxicity increase": "-1.87%"}
{"molecule": "CNC(=O)Oc1ccc(N(C)C)c(C)c1", "cytotoxicity increase": "-7.96%"}
{"molecule": "CC1(C)C(=O)NC(=O)NC1=O", "cytotoxicity increase": "-0.119%"}
{"molecule": "Clc1ccccc1N1CCNCC1", "cytotoxicity increase": "-6.95% [at 35.3 µM]"}
{"molecule": "ClCC(Cl)(Cl)Cl", "cytotoxicity increase": "0.85%"}
{"molecule": "c1ccc(N2CCNCC2)cc1", "cytotoxicity increase": "-16.5% [at 35.3 µM]"}
{"molecule": "NC(=S)C(N)=S", "cytotoxicity increase": "-1.72%"}
{"molecule": "C=CC1CC=CCC1", "note": "(configuration not stated)", "cytotoxicity increase": "-0.881%"}
{"molecule": "OCCSCSCCO", "cytotoxicity increase": "1.84%"}
{"molecule": "CC1(C)COP(Oc2ccccc2)OC1", "cytotoxicity increase": "-3.62%"}
{"molecule": "CC(C)CC#N", "cytotoxicity increase": "-5.49%"}
{"molecule": "CC1COC2(c3ccccc3Cl)c3cc(Cl)ccc3NC(=O)CN12", "note": "(configuration not stated)", "cytotoxicity increase": "23.5% [at 35.3 µM]"}
{"molecule": "O=C1CN2CCOC2(c2ccccc2Cl)c2cc(Cl)ccc2N1", "note": "(configuration not stated)", "cytotoxicity increase": "1.14% [at 35.3 µM]"}
{"molecule": "ClC(Br)Br", "cytotoxicity increase": "-2.41%"}
{"molecule": "[O]=[Cd]", "cytotoxicity increase": "-0.274%"}
{"molecule": "C[N+](=O)[O-]", "cytotoxicity increase": "3.42%"}
{"molecule": "CC(N)=S", "cytotoxicity increase": "-0.532%"}
{"molecule": "C#CCN1C(=O)COc2cc(F)c(N3C(=O)C4=C(CCCC4)C3=O)cc21", "cytotoxicity increase": "-1.25%"}
{"molecule": "[As]#[In]", "cytotoxicity increase": "-16%"}
{"molecule": "CC(C)(C)NCC(O)c1cc(Cl)c(N)c(Cl)c1", "note": "(configuration not stated)", "cytotoxicity increase": "9.28% [at 35.3 µM]"}
{"test": "qHTS RealTime-Glo MT Cell Viability Assay in HepG2 cells - 32 hour (AID 1224877); further: nearly all actives have a fitted effect of over 55% in size", "conditions": "RealTime-Glo luminescence; series mostly up to 76.8 µM; activity change, negative = cytotoxic: at the top concentration", "method_in_brief": "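Real-time, nonlytic viability: 600 HepG2 cells/well mixed with NanoLuc enzyme plus prosubstrate; 5 h settle, compound (DMSO) added by pintool; luminescence monitored over 40 h at 37 C.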"}
{"molecule": "N#CCCC#N", "activity change, negative = cytotoxic": "2.89%"}
{"molecule": "Nc1ccccc1Cl", "activity change, negative = cytotoxic": "0.353%"}
{"molecule": "ClCCOCOCCCl", "activity change, negative = cytotoxic": "-0.931%"}
{"molecule": "CNC(=O)O/N=C(\\C)SC", "activity change, negative = cytotoxic": "2.52%"}
{"molecule": "CC1CN1P(=O)(N1CC1C)N1CC1C", "note": "(configuration not stated)", "activity change, negative = cytotoxic": "-0.439%"}
{"molecule": "BrCCCCCCBr", "activity change, negative = cytotoxic": "0.678%"}
{"molecule": "CNC(=O)Oc1ccccc1C1OCCO1", "activity change, negative = cytotoxic": "1.94%"}
{"molecule": "O=C1CN=C(c2ccccc2)c2cc([N+](=O)[O-])ccc2N1", "activity change, negative = cytotoxic": "-1.04% [at 35.3 µM]"}
{"molecule": "O=C(NCO)NCO", "activity change, negative = cytotoxic": "4.58%"}
{"molecule": "CC1CCC(=O)O1", "note": "(configuration not stated)", "activity change, negative = cytotoxic": "0.941%"}
{"molecule": "CCCCCCBr", "activity change, negative = cytotoxic": "4.6%"}
{"molecule": "O=c1oc2ccccc2c(O)c1C1CCCc2ccccc21", "note": "(configuration not stated)", "activity change, negative = cytotoxic": "1.56%"}
{"molecule": "CCCCCCI", "Potency": "34700 nM (active)"}
{"molecule": "OCCBr", "activity change, negative = cytotoxic": "1.52%"}
{"molecule": "CCCCP(CCCC)CCCC", "activity change, negative = cytotoxic": "1.04%"}
{"molecule": "CCNc1nc(NC(C)C)nc(OC)n1", "activity change, negative = cytotoxic": "-0.294%"}
{"molecule": "CNC(=O)Oc1ccc(N(C)C)c(C)c1", "activity change, negative = cytotoxic": "1.64%"}
{"molecule": "CC1(C)C(=O)NC(=O)NC1=O", "activity change, negative = cytotoxic": "1.77%"}
{"molecule": "Clc1ccccc1N1CCNCC1", "activity change, negative = cytotoxic": "0.0562% [at 35.3 µM]"}
{"molecule": "ClCC(Cl)(Cl)Cl", "activity change, negative = cytotoxic": "-2.13%"}
{"molecule": "c1ccc(N2CCNCC2)cc1", "activity change, negative = cytotoxic": "2.24% [at 35.3 µM]"}
{"molecule": "NC(=S)C(N)=S", "activity change, negative = cytotoxic": "1.82%"}
{"molecule": "C=CC1CC=CCC1", "note": "(configuration not stated)", "activity change, negative = cytotoxic": "4.7%"}
{"molecule": "OCCSCSCCO", "activity change, negative = cytotoxic": "2.01%"}
{"molecule": "CC1(C)COP(Oc2ccccc2)OC1", "activity change, negative = cytotoxic": "-0.951%"}
{"molecule": "CC(C)CC#N", "activity change, negative = cytotoxic": "0.268%"}
{"molecule": "CC1COC2(c3ccccc3Cl)c3cc(Cl)ccc3NC(=O)CN12", "note": "(configuration not stated)", "activity change, negative = cytotoxic": "-9.7% [at 35.3 µM]"}
{"molecule": "O=C1CN2CCOC2(c2ccccc2Cl)c2cc(Cl)ccc2N1", "note": "(configuration not stated)", "activity change, negative = cytotoxic": "-2.78% [at 35.3 µM]"}
{"molecule": "ClC(Br)Br", "activity change, negative = cytotoxic": "0.163%"}
{"molecule": "[O]=[Cd]", "activity change, negative = cytotoxic": "-5.96%"}
{"molecule": "ClC(Cl)C(Cl)Cl", "activity change, negative = cytotoxic": "2.47%"}
{"molecule": "C[N+](=O)[O-]", "activity change, negative = cytotoxic": "1.28%"}
{"molecule": "CC(N)=S", "activity change, negative = cytotoxic": "2.16%"}
{"molecule": "C#CCN1C(=O)COc2cc(F)c(N3C(=O)C4=C(CCCC4)C3=O)cc21", "activity change, negative = cytotoxic": "1.18%"}
{"molecule": "[As]#[In]", "activity change, negative = cytotoxic": "-0.308%"}
{"molecule": "CC(C)(C)NCC(O)c1cc(Cl)c(N)c(Cl)c1", "note": "(configuration not stated)", "activity change, negative = cytotoxic": "0.566% [at 35.3 µM]"}
{"test": "A CellTox Green Cytotoxicity Assay to monitor cytotoxicity in HepG2 cells - 24 hour (AID 1224878); further: nearly all actives have a fitted effect of over 45% in size", "conditions": "CellTox Green fluorescence; series mostly up to 76.8 µM; cytotoxicity: at the top concentration", "method_in_brief": "as §1"}
{"molecule": "N#CCCC#N", "cytotoxicity": "-2.1%"}
{"molecule": "Nc1ccccc1Cl", "cytotoxicity": "3.41%"}
{"molecule": "ClCCOCOCCCl", "cytotoxicity": "-1.59%"}
{"molecule": "CNC(=O)O/N=C(\\C)SC", "cytotoxicity": "-6.3%"}
{"molecule": "CC1CN1P(=O)(N1CC1C)N1CC1C", "note": "(configuration not stated)", "cytotoxicity": "-15.8%"}
{"molecule": "BrCCCCCCBr", "cytotoxicity": "-0.157%"}
{"molecule": "COc1cccc(C(=O)NN(C(=O)c2cc(C)cc(C)c2)C(C)(C)C)c1C", "Potency": "616 nM (active)"}
{"molecule": "CNC(=O)Oc1ccccc1C1OCCO1", "cytotoxicity": "-6.61%"}
{"molecule": "O=C1CN=C(c2ccccc2)c2cc([N+](=O)[O-])ccc2N1", "cytotoxicity": "1.2% [at 35.3 µM]"}
{"molecule": "O=C(NCO)NCO", "cytotoxicity": "-15.7%"}
{"molecule": "CC1CCC(=O)O1", "note": "(configuration not stated)", "cytotoxicity": "-8.22%"}
{"molecule": "CCCCCCBr", "cytotoxicity": "-16%"}
{"molecule": "O=c1oc2ccccc2c(O)c1C1CCCc2ccccc21", "note": "(configuration not stated)", "cytotoxicity": "-6.2%"}
{"molecule": "CCCCCCI", "cytotoxicity": "-10%"}
{"molecule": "OCCBr", "cytotoxicity": "0.462%"}
{"molecule": "CCCCP(CCCC)CCCC", "cytotoxicity": "-8.02%"}
{"molecule": "CCNc1nc(NC(C)C)nc(OC)n1", "cytotoxicity": "-9.11%"}
{"molecule": "CNC(=O)Oc1ccc(N(C)C)c(C)c1", "cytotoxicity": "-9.35%"}
{"molecule": "CC1(C)C(=O)NC(=O)NC1=O", "cytotoxicity": "-1.05%"}
{"molecule": "Clc1ccccc1N1CCNCC1", "cytotoxicity": "-5.19% [at 35.3 µM]"}
{"molecule": "ClCC(Cl)(Cl)Cl", "cytotoxicity": "1.33%"}
{"molecule": "c1ccc(N2CCNCC2)cc1", "cytotoxicity": "-15.5% [at 35.3 µM]"}
{"molecule": "NC(=S)C(N)=S", "cytotoxicity": "-2.6%"}
{"molecule": "C=CC1CC=CCC1", "note": "(configuration not stated)", "cytotoxicity": "0.0724%"}
{"molecule": "OCCSCSCCO", "cytotoxicity": "2.68%"}
{"molecule": "CC1(C)COP(Oc2ccccc2)OC1", "cytotoxicity": "-5.21%"}
{"molecule": "CC(C)CC#N", "cytotoxicity": "-4.16%"}
{"molecule": "CC1COC2(c3ccccc3Cl)c3cc(Cl)ccc3NC(=O)CN12", "note": "(configuration not stated)", "cytotoxicity": "29.2% [at 35.3 µM]"}
{"molecule": "O=C1CN2CCOC2(c2ccccc2Cl)c2cc(Cl)ccc2N1", "note": "(configuration not stated)", "cytotoxicity": "7.13% [at 35.3 µM]"}
{"molecule": "ClC(Br)Br", "cytotoxicity": "-2.95%"}
{"molecule": "[O]=[Cd]", "cytotoxicity": "-0.981%"}
{"molecule": "C[N+](=O)[O-]", "cytotoxicity": "3.02%"}
{"molecule": "CC(N)=S", "cytotoxicity": "-3.47%"}
{"molecule": "C#CCN1C(=O)COc2cc(F)c(N3C(=O)C4=C(CCCC4)C3=O)cc21", "cytotoxicity": "-0.547%"}
{"molecule": "CC(C)(C)NCC(O)c1cc(Cl)c(N)c(Cl)c1", "note": "(configuration not stated)", "cytotoxicity": "4.96% [at 35.3 µM]"}
